Results published in PubChem BioAssay (Tox21).
“And” between values parts separate entries of the source, which are not always exact repeats. Equal entries are not always repeated. Records with an inconclusive call do not appear. Where a call stands in place of a potency, no number is given. The source made the active and inactive calls. Unless noted, the call rests on the fitted dose curve; in most records, active means well fitted curve in the direction sought with a large enough effect in the repeat runs; inconclusive means weak or mixed curves; inactive means no such curve, though single readings can be large; an effect the other way counts as inactive or inconclusive.

Columns and labels:
[1] = qHTS assay to identify small molecule antagonists of the estrogen related receptor (ERR) signaling pathway from Tox21 library - cell viability counter screen (AID 1224834); further: nearly all actives have a fitted effect of over 30% in size
In short: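 ERR reporter cells were plated 6 h before compound addition, then exposed to test compounds in DMSO for 17.5 h at 37 C. Viability was read as CellTiter-Fluor fluorescence after a 30-minute incubation at 37 C.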

[2] = target: Luciferin 4-monooxygenase (Photinus pyralis) (UniProt P08659); assay: qHTS assay to identify small molecule inhibitors of firefly luciferase (AID 1224835); further: nearly all actives have a fitted effect of over 25% in size; further: potency means the concentration at half of the fitted maximal effect
Luciferin 4-monooxygenase (Photinus pyralis), sequence (P08659 whole entry, looked up): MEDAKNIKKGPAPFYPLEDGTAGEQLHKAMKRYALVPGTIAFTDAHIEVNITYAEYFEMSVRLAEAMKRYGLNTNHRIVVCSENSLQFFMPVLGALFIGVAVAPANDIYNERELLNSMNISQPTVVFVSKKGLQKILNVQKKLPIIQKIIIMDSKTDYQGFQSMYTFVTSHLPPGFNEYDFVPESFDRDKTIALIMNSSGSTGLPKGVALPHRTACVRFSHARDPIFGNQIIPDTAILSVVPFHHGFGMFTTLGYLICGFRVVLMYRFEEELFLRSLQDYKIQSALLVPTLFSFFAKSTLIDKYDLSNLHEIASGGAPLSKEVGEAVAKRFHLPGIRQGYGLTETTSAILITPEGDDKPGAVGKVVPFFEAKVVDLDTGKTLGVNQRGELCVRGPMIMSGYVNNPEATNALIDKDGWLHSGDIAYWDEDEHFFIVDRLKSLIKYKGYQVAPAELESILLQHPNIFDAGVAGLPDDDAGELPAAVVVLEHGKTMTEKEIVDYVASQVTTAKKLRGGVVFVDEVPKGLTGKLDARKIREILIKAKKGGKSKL
In short: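 Biochemical qHTS: compounds run as interplate titrations against purified firefly enzyme, with D-luciferin and ATP each at its KM concentration. Light output recorded by CCD imaging.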

[3] = qHTS assay to identify small molecule agonists of the constitutive androstane receptor (CAR) signaling pathway - cell viability counter screen (AID 1224836); further: series mostly up to about 92 µM; nearly all actives have a fitted effect of over 45% in size
In short: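 HepG2 cells stably carrying hCAR and a CYP2B6-2.2kb reporter; 15-concentration compounds plus PK11195 (final 0.75 uM), 23 hr at 37 C/5% CO2. Viability read by CellTiter-Fluor fluorescence.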

[4] = qHTS assay to identify small molecule antagonists of the constitutive androstane receptor (CAR) signaling pathway - cell viability counter screen (AID 1224837); further: series mostly up to about 92 µM; nearly all actives have a fitted effect of over 45% in size
In short: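 HepG2 cells stably expressing hCAR and a CYP2B6-2.2kb reporter were plated and pre-incubated 4 hr at 37 C/5% CO2, then given compounds at 15 concentrations plus 50 nM CITCO (final). After 23 hr, viability was read by CellTiter-Fluor fluorescence.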

[5] = target: Nuclear receptor subfamily 1 group I member 3 (Homo sapiens) (UniProt Q14994); assay: qHTS assay to identify small molecule antagonists of the constitutive androstane receptor (CAR) signaling pathway (AID 1224838); further: nearly all actives have a fitted effect of over 40% in size
Nuclear receptor subfamily 1 group I member 3 (Homo sapiens), sequence (Q14994 whole entry, looked up): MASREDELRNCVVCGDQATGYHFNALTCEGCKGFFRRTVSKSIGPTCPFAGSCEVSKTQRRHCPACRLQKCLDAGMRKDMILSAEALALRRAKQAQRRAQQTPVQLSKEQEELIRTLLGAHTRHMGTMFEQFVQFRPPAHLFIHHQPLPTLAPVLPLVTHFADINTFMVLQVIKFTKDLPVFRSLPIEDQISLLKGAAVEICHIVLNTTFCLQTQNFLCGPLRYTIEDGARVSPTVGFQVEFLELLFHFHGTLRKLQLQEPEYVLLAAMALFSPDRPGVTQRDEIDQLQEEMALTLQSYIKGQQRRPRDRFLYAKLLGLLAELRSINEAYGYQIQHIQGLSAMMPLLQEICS
In short: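 HepG2 cells stably co-transfected with hCAR and a CYP2B6-2.2kb luciferase reporter were seeded 4 h before compound addition at 15 concentrations. Cells were stimulated with 50 nM CITCO (final) for 24 h at 37 C; luciferase luminescence was then read.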

[6] = target: Nuclear receptor subfamily 1 group I member 3 (Homo sapiens) (UniProt Q14994); assay: qHTS assay to identify small molecule agonists of the constitutive androstane receptor (CAR) signaling pathway (AID 1224839); further: nearly all actives have a fitted effect of over 15% in size; further: potency means the concentration at half of the fitted maximal effect;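 on activation: HepG2 cells stably carrying human CAR and a CYP2B6 luciferase reporter; series mostly up to about 92 µM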
In short: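 HepG2 cells stably co-transfected with hCAR and a CYP2B6-2.2kb luciferase reporter; compounds at 15 concentrations with 0.75 uM PK11195 present. After 24 hr at 37 C, luciferase read by ONE-Glo luminescence.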

[7] = qHTS assay to identify small molecule antagonists of the estrogen related receptor signaling pathway with the pleiotropic PPARgamma coactivator (PGC) from Tox21 10K library - cell viability counter screen (AID 1224840; active means well fitted cell-killing curve with a large enough effect in the repeat runs, not every such curve was filed as active; further: nearly all actives have a fitted effect of over 40% in size)
In short: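 PGC/ERR cells were seeded at 2,000 cells/well and left 6 hours at 37 C/5% CO2 before pin-tool addition of compounds in DMSO. After 17.5 hours at 37 C, CellTiter-Fluor was added and fluorescence read 30 minutes later.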

[8] = qHTS assay to identify small molecule antagonists of the estrogen related receptor signaling pathway with the pleiotropic PPARgamma coactivator (PGC) from Tox21 10K library (AID 1224841; call rule not given here; further: series mostly up to about 92 µM; actives are mostly falling curves and most rising ones were filed inactive; nearly all actives have a fitted effect of over 50% in size)
In short: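 PGC/ERR reporter cells were seeded at 2,000 cells/well and held 6 hours at 37 C/5% CO2 before pin-tool addition of compounds in DMSO. After 18 hours at 37 C, One-Glo was added and luminescence read after 30 minutes at room temperature.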

[9] = qHTS assay to identify small molecule agonists of the estrogen related receptor signaling pathway with the pleiotropic PPARgamma coactivator (PGC) from Tox21 10K library (AID 1224842); further: nearly all actives have a fitted effect of over 15% in size
In short: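 PGC/ERR reporter cell line, 2,000 cells per well, incubated 6 h at 37 C before 23 nL compound in DMSO was added. After 18 h at 37 C, One-Glo luminescence read following 30 min at room temperature.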

[10] = target: Thyrotropin receptor (Homo sapiens) (UniProt P16473); assay: qHTS assay to identify small molecule agonists of the thyroid stimulating hormone receptor (TSHR) signaling pathway (AID 1224843; calls by dose curve; further: nearly all actives have a fitted effect of over 45% in size)
Thyrotropin receptor (Homo sapiens), sequence (P16473 whole entry, looked up): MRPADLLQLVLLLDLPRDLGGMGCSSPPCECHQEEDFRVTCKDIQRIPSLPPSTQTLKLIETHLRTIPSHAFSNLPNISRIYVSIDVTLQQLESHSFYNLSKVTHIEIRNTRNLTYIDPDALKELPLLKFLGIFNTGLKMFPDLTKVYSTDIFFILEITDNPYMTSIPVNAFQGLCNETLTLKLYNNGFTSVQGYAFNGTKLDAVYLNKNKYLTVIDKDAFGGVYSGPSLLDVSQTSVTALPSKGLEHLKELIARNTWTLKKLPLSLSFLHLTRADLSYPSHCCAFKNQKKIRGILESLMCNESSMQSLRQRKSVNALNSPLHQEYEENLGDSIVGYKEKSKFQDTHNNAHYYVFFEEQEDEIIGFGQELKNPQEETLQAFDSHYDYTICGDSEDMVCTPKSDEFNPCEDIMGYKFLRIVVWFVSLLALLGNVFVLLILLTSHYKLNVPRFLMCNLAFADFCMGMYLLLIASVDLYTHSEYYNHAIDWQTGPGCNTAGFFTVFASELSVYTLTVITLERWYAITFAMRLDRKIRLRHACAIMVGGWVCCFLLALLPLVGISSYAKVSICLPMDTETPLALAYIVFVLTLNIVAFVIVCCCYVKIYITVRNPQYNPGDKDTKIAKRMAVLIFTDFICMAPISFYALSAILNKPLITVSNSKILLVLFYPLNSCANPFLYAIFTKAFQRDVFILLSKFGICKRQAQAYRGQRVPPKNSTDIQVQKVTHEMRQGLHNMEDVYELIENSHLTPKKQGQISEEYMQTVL
In short: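 TSHR-HEK293 cells in agonist mode, 30 min room-temperature step, then cAMP measured by competitive HTRF (cAMP-d2 with anti-cAMP cryptate) after 1 h at room temperature. Tested at 15 concentrations in triplicate.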

[11] = qHTS assay to identify small molecule agonists of the hypoxia (HIF-1) signaling pathway - cell viability counter screen (AID 1224844; calls by dose curve; further: nearly all actives have a fitted effect of over 50% in size)
In short: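 HRE-bla ME-180 cells in medium with 0.5% dialyzed FBS were preincubated 5 hrs at 37C, exposed to compounds for 17 hrs, then viability was read as CellTiter-Glo luminescence after 30 min at room temperature, in the reporter wells.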

[12] = qHTS assay to identify small molecule agonists of the hypoxia (HIF-1) signaling pathway (AID 1224846; active means well fitted activation curve with a large enough effect in the signal ratio in the repeat runs, not every such curve was filed as active; the % refers to the signal ratio)
In short: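 HRE-bla ME-180 cells (beta-lactamase reporter under hypoxia response element) were plated at 2,000 cells/well in medium with 0.5% dialyzed FBS, rested 5 hrs, then given compounds in DMSO for 17 hrs at 37C, 5% CO2. Reporter induction was read with CCF4-AM FRET substrate.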

[13] = qHTS assay to identify small molecule agonists of H2AX - cell viability counter screen (AID 1224847; calls by dose curve; further: top concentration of the series differs between compounds; nearly all actives have a fitted effect of over 30% in size)
In short: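 CHO-K1 cells plated overnight at 37C, then exposed 3 h at 37C to compounds at 15 concentrations (0.76% DMSO final). Viability by CellTiter-Glo luminescence after 30 min at room temperature.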

[14] = qHTS assay to identify small molecule antagonists of the estrogen related receptor (ERR) signaling pathway from Tox21 library (AID 1224848); further: nearly all actives have a fitted effect of over 50% in size
In short: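 ERR reporter cell line (from NTP) seeded 2,000 cells/well, rested 6 h at 37 C/5% CO2, then pin-dosed with compounds in DMSO. After 18 h at 37 C, ONE-Glo added; luminescence read after 30 min at room temperature.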

[15] = qHTS assay to identify small molecule agonists of the estrogen related receptor (ERR) signaling pathway from Tox21 library (AID 1224849; calls by dose curve; further: nearly all actives have a fitted effect of over 15% in size)
In short: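 ERR reporter cell line (NTP) seeded, rested 6 h at 37 C/5% CO2, then pinned with Tox21 compounds in DMSO. After 18 h at 37 C, ONE-Glo luciferase luminescence was read following 30 min at room temperature.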

[16] = qHTS RealTime-Glo MT Cell Viability Assay in HepG2 cells - 24 hour (AID 1224867); further: nearly all actives have a fitted effect of over 50% in size
In short: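 Compound treatment began 5 h after plating HepG2 cells (600/well) with NanoLuc luciferase and prosubstrate. Plates stayed at 37 C for 40 h; luminescence was captured at six time points, 0 h through 40 h.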

[17] = qHTS RealTime-Glo MT Cell Viability Assay in HEK293 cells - 32 hour (AID 1224868)
In short: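 Quantitative high-throughput screen of the Tox21 10K library in HEK293: cells and RealTime-Glo reagents plated together, compound added at 5 h, luminescence monitored through 40 h at 37 C.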

[18] = A CellTox Green Cytotoxicity Assay to monitor cytotoxicity in HEK293 cells - 0 hour (AID 1224869); further: nearly all actives have a fitted effect of over 50% in size
In short: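 HEK293 cells premixed with CellTox Green dye were seeded at 600 cells/well and left 5 h at 37 C/5% CO2 before pin transfer of 23 nL compound in DMSO. Fluorescence from dye bound to dead-cell DNA was read during 40 h treatment.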

[19] = qHTS assay to identify small molecule agonists of H2AX (AID 1224845; active means well fitted activation curve with a large enough effect in the signal ratio in the repeat runs, not every such curve was filed as active; the % refers to the signal ratio)
In short: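 Wild-type CHO-K1 cells, plated overnight, exposed 3hr at 37C to 15 concentrations (0.76% DMSO final). Lysed, then HTRF anti-pH2AX (S139) cryptate and anti-H2AX-d2 antibodies, 24 hr room temperature; 665/620 nm emission read.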

SMILES	Potency [1]	Potency [2]	Potency [3]	Potency [4]	outcome [5]	Potency [6]	Potency [7]	Potency [8]	outcome [9]	outcome [10]	outcome [11]	outcome [12]	outcome [13]	outcome [14]	outcome [15]	Potency [16]	Potency [17]	outcome [18]	outcome [19]
CCNc1cccc(C)c1	inactive	inactive	inactive	inactive	inactive	inactive	inactive	inactive	inactive	inactive	inactive	inactive	inactive	inactive	inactive	inactive	inactive	inactive	–
CC1(C)S[C@@H]2[C@H](NC(=O)COc3ccccc3)C(=O)N2[C@H]1C(=O)O	inactive	inactive	inactive	inactive	inactive	inactive	inactive	inactive	inactive	inactive	inactive	–	inactive	inactive	inactive	inactive	inactive	–	inactive
COc1ccc(N)c(C)c1	inactive	inactive	inactive	inactive	inactive	inactive	inactive	–	–	inactive	inactive	inactive	inactive	–	–	inactive	inactive	inactive	–
N#Cc1ccccc1	inactive	inactive	inactive	inactive	inactive	inactive	inactive	inactive	inactive	inactive	inactive	inactive	inactive	inactive	inactive	inactive	inactive	inactive	inactive
O=C1c2ccccc2CCc2ccccc21	inactive	inactive	inactive	inactive	inactive	31.3 µM (active) and 26.6 µM (active)	–	inactive	inactive	inactive	inactive	inactive	inactive	inactive	inactive	inactive	inactive	inactive	–
O=C(O)c1cc2ccccc2cc1O	inactive	35.3 µM (active) and 31.7 µM (active)	inactive	inactive	inactive	43.3 µM (active)	inactive	inactive	inactive	inactive	inactive	inactive	inactive	inactive	inactive	inactive	inactive	inactive	inactive
CCCCCCCCCCCCCCCCO	inactive	inactive	inactive	inactive	inactive	inactive	inactive	–	–	inactive	inactive	inactive	inactive	–	–	inactive	inactive	–	inactive
O=[N+]([O-])c1ccc2nc[nH]c2c1	inactive	inactive	inactive	inactive	inactive	inactive	inactive	–	–	inactive	inactive	inactive	inactive	–	–	inactive	inactive	–	inactive
CCCCCCCCCCN	inactive	inactive	inactive	inactive	inactive	inactive	inactive	–	–	inactive	inactive	inactive	inactive	–	–	inactive	inactive	–	–
CNC(=O)Oc1ccc2c(c1)[C@]1(C)CCN(C)[C@@H]1N2C	inactive	inactive	inactive	inactive	inactive	inactive	inactive	–	–	inactive	inactive	–	inactive	–	–	inactive	inactive	inactive	inactive
CCCOC(=O)c1ccccc1	inactive	inactive	inactive	inactive	inactive	inactive	inactive	inactive	inactive	inactive	inactive	inactive	inactive	inactive	inactive	inactive	inactive	inactive	inactive
O=C1C(c2[nH]c3ccccc3c2O)=Nc2ccccc21	inactive	inactive	inactive	inactive	inactive	inactive	–	inactive	inactive	inactive	inactive	inactive	inactive	inactive	inactive	inactive	inactive	inactive	inactive
O=C(O)c1ccccc1C(=O)O	inactive	inactive	inactive	inactive	inactive	inactive	inactive	–	–	inactive	inactive	inactive	inactive	–	–	inactive	inactive	inactive	inactive
O=C(O)c1ccc(C(=O)O)c(C(=O)O)c1	inactive	inactive	inactive	inactive	inactive	inactive	–	inactive	inactive	inactive	inactive	–	inactive	inactive	inactive	inactive	inactive	–	inactive
O=c1[nH]cnc2[nH]ncc12	inactive	inactive	inactive	inactive	inactive	inactive	inactive	–	–	–	inactive	–	inactive	–	–	inactive	inactive	inactive	inactive
O=C(O)CCCCCCCCC(=O)O	inactive	inactive	inactive	inactive	inactive	inactive	–	inactive	inactive	inactive	inactive	inactive	inactive	inactive	inactive	inactive	inactive	inactive	inactive
CC(C)OP(=O)(CP(=O)(OC(C)C)OC(C)C)OC(C)C	inactive	inactive	inactive	inactive	inactive	inactive	inactive	–	–	–	inactive	inactive	inactive	–	–	inactive	inactive	inactive	inactive
